Compound activity as filed in PubChem.
Sampled rows, rich in hits. Any-hit rate of the full collection: about 6.1%.
D1 potentiator: potentiators of human D1 dopamine receptor; P21728; HEK293 TREx D1 cells, calcium flux, dopamine EC20 potentiation; potentiation, % at 10 µM; 360,000 compounds, 0.036% hits; AID 504651; in the data active = potentiation above about 30%; note: 0% is about no effect
Target sequence (P21728 whole entry, looked up): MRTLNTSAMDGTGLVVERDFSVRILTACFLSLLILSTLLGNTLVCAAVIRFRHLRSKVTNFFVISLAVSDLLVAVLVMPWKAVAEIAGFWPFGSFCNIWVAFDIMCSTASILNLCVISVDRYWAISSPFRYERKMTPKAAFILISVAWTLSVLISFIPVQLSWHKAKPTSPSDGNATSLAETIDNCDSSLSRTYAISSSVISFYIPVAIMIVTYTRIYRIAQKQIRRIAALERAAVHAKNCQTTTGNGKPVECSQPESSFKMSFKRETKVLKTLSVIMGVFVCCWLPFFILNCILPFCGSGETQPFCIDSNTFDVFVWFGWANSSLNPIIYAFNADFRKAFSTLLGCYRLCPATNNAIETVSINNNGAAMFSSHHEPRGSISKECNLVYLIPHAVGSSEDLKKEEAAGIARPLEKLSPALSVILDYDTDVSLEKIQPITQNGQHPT
D3 antag: blocks the human D3 dopamine receptor. P35462. D3R cells, DiscoveRx beta-arrestin luminescence, antagonist mode; active compounds read low. max response, negative = inhibition, %. 360,000 compounds, 2.5% hits. AID 652054; in the data active = max response below about -50%; inconclusive = no clear call, values can overlap the other calls; note: % is set by controls: 0 for no effect and ±100 for the full control effect
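Cells plated overnight at 1500 cells/well, then exposed to library compounds with dopamine controls for 90 minutes at 37 degrees C. DiscoveRx reagent added for 30–60 minutes at room temperature; luminescence read, quantitative HTS format.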
ERG Ets-DNA blk: ERG Ets/DNA interaction inhibition; P11308; fluorescence polarization, His-ERG Ets domain / labelled DNA; Potency, µM (highest dose often 76.9 µM), for the others: at the top dose FP activity, negative = inhibition, hits mostly inhibitors; 370,000 compounds, 0.028% hits; AID 624246; active = well fitted inhibition curve with a large enough effect in the polarisation, with a control signal flat; inconclusive = small, poorly fitted or top-dose-only effect, or effect the other way, or a change in a side signal; inactive = no such curve, though single readings can be large or run the other way; the % refers to the polarisation;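 note: polarization taken with two DNA probes labelled with fluorescein and Texas red; potency is the fitted concentration of half-maximal effect; % of control where 0% means no effect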
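His-tagged ERG Ets domain (1 uM in the protein solution; 300mM KCl, 50mM Tris-HCl, 1mM EDTA, 1mM DTT, pH 7.5) received compound, then a probe mix of 5 nM fluorescein-DNA and 100nM Texas-615-DNA. Fluorescence polarization was read for both dyes.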
D1 ag: agonists of human D1 dopamine receptor; P21728; HEK293 T-REx D1 cells, calcium flux, agonist mode; activation, % at 2 µM; 360,000 compounds, 1% hits; AID 504660; in the data active = activation above about 30%; note: 0% is about no effect
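Agonism was scored from calcium flux recorded over 180 s (1 read/s) after pintool compound addition, following a 10-cycle baseline. Cells were inducible force-coupled HEK293 TREx D1, plated overnight at 30 C and loaded with no-wash calcium dye.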
DRD3 agonist: activates the human D3 dopamine receptor | P35462 | D3R DiscoveRx beta-arrestin cells, luminescence, 90 min | max activation, % | 410,000 compounds, 0.58% hits | AID 652048; in the data active = max activation above about 30%; note: 0% is about no effect
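Cells at 1500/well, incubated overnight, then treated with pinned compounds (dopamine as control) for 90 min at 37 degrees C. DiscoveRx reagent added for 30 - 60 minutes at room temperature; luminescence read.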
D1 antag: blocks dopamine activation of the human D1 receptor; P21728; HEK293 TREx D1 cells, calcium flux, dopamine EC80; active compounds read low; activity change, negative = inhibition, % at 10 µM; 360,000 compounds, 3.2% hits; AID 504652; in the data active = activity change below about -30%; note: % is set by controls: 0 for no effect and ±100 for the full control effect
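HEK293 T-REx cells expressing inducible, force-coupled D1 receptor; no-wash Ca dye, 30–90 min RT. Cmpd → 180 s read at 1 Hz → EC80 DA → 180 s read.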
Starred values were filed as active, the others as inactive; ? = inconclusive; . = no result shown.

SMILES | D1 potentiator | D3 antag | ERG Ets-DNA blk | D1 ag | DRD3 agonist | D1 antag
CC(Sc1nnc(N)s1)C(=O)Nc1ccc(N2CCOCC2)cc1 (stereo not given) | -2 | ? | -1% | 4 | -2 | -11
O=C(c1cccs1)N1CCN(c2nc3ccccc3s2)CC1 | -3 | 17 | 2% | 6 | 3 | -37*
COC(=O)c1sc(NC(=O)c2oc3ccccc3c2C)nc1C | 1 | 16 | 8% | 1 | 2 | 0
Cn1c(CNC(=O)Nc2cccc(Cl)c2)nnc1SCc1ccccc1 | -3 | ? | -3% | 2 | -12 | 1
Cc1ccc(S(=O)(=O)N(C)C)cc1NC(=S)NC(C)CCC(C)C (stereo not given) | -4 | 2 | 8% | 12 | -15 | -59*
COc1ccc(CC(=O)NC(C)CCc2ccccc2)cc1OC (stereo not given) | 1 | -17 | -10% | 11 | -14 | 13
Cc1ccc(S(=O)(=O)Nc2nc3n(n2)C(c2ccc(Cl)cc2)C=C(c2ccccc2)N3)cc1 (stereo not given) | -1 | . | -3% | 11 | 15 | 19
C#Cc1ccc(NC(=O)C2(C)CCN2C(=O)C2(c3ccccc3)CC2)cc1 (stereo not given) | . | 25 | . | . | 7 | .
Nc1ccc2c(c1)Cc1cc([N+](=O)[O-])ccc1-2 | -6 | -19 | 1% | 122* | -5 | -36*
O=C(C1CC2CCC1C2)N1CCN(Cc2ccc3c(c2)OCO3)CC1 (stereo not given) | -3 | -56* | -2% | -3 | -5 | -3
Nc1c2c(nn1-c1ccccc1)CCC2 | 0 | -16 | 3% | -1 | -5 | 0
CC(C)N1CCN(c2ccc(OC[C@H]3CO[C@](Cn4cncn4)(c4ccc(Cl)cc4Cl)O3)cc2)CC1 | 2 | -23 | -7% | 62* | -53 | -44*
COc1ccccc1/C=N/NC(=O)c1cccc(NC(=O)c2ccccc2C)c1 | -10 | 0 | 3% | 3 | -4 | -23
Cn1nc(C(F)(F)F)c(-c2cccc(C(F)(F)F)c2)c1NC(=O)c1ccco1 | -6 | 3 | 5% | 1 | 7 | -19
CCn1c(CSc2nc3ccccc3s2)n[nH]c1=S | 4 | -53* | -14% | 6 | -1 | -1
NCCNCCN | . | . | . | . | 11 | .
Cc1ccc(Nc2c(-c3ccccn3)nc3cccc(C)n23)cc1 | 4 | -82* | 2% | 1 | -27 | 6
CCC(C)(C)c1nnc(NC(=O)C2CCN(C(=O)c3ccco3)CC2)s1 | -6 | 4 | -3% | 5 | 3 | -5
COc1cc(-c2ccc3oc(-c4ccsc4)c(C#CC4(O)CCCCC4)c3c2)cc(OC)c1OC | . | 77 | 0% | . | 36* | .
Cc1cccc(C)c1NC(=O)Cn1c(=O)n(CCC(=O)NCc2ccccc2Cl)c(=O)c2sccc21 | 1 | . | 8% | 9 | 4 | -8
CCOc1ccc(/C(O)=C2/C(=O)C(=O)N(CCCn3ccnc3)C2c2cccs2)cc1Cl (stereo not given) | -6 | 0 | -3% | 1 | 0 | -8
CCCCCOc1ccc(NC(=O)CCCC(=O)O)cc1 | -4 | 6 | 1% | 3 | 4 | 4
O=C(NC1CCCC1)C(c1ccncc1)N(CCCN1CCOCC1)C(=O)c1ccc(-c2ccccc2)[nH]1 (stereo not given) | 10 | -5 | 2% | 0 | -2 | 4
Cc1[nH]nc2nc(SCC(=O)NCC3CCCO3)n(-c3ccc(Br)cc3)c(=N)c12 (stereo not given) | -7 | -50* | 5% | 1 | 6 | 9
O=C(COC(=O)Cc1c[nH]c2ccccc12)Nc1ccc(Cl)cc1 | . | -1 | . | . | 5 | .
SMILES | D1 potentiator | D3 antag | ERG Ets-DNA blk | D1 ag | DRD3 agonist | D1 antag
O=C(COC(=O)Cc1c[nH]c2ccccc12)Nc1ccccc1 | -6 | 9 | -12% | 5 | 8 | -34*
Cc1ccccc1-c1nc(CN2CCC(C(=O)NCCCN3CCCC3)CC2)c(C)o1 | 1 | -57* | -12% | -3 | -3 | -16
COCCN(C(=O)CCl)C(C(=O)NC1CCCCC1)c1ccccc1C (stereo not given) | -3 | ? | -5% | 1 | -13 | 15
Cc1nc(NC(=O)COC(=O)[C@@H](NC(=O)c2ccco2)C(C)C)c(Cl)cc1Cl | . | -24 | -10% | . | -6 | .
CCOc1ccccc1N1CCN(Cc2ccc(Br)s2)CC1 | -2 | -95* | 0% | 4 | 7 | 4
CC(=O)c1ccc(N2CCN(C(=S)Nc3cccc(Cl)c3)CC2)cc1 | 0 | -23 | 3% | 4 | 10 | -37*
COc1ccc(/C=C2\C(=O)OCc3cc(OC)c(OC)cc32)cc1OC | 2 | 0 | 0% | 1 | 0 | 4
O=C(c1cc(Cl)nc2ccccc12)N1CCN(S(=O)(=O)c2cccc(C(F)(F)F)c2)CC1 | -6 | -5 | 7% | -1 | 6 | -33*
CCc1ccc(N=Nc2ccc(O)c3[nH]cnc23)cc1 | 1 | 1 | 40% | 40* | -27 | .
Cc1ccccc1Nc1nc2ccccc2s1 | -8 | 10 | -12% | 37* | 18 | 12
CCn1cc(C(=O)NCCCO)c(=O)c2cc(F)c(N3CCN(C)CC3)cc21 | 0 | -8 | ? | 3 | -5 | 7
COc1ccc(CN(C)CC(=O)Nc2ccccc2C(=O)NC2CC2)cc1OC | 5 | 0 | . | 0 | 5 | 9
CC(NC(=O)C1CCC(CNS(=O)(=O)c2ccccc2)CC1)c1ccccc1 (stereo not given) | -8 | 6 | -3% | 11 | -4 | -41*
CCCc1cc(C(=O)Nc2ccc(F)c(Cl)c2)no1 | -5 | -51* | 4% | 5 | -19 | -10
C=CCc1ccccc1OCC(O)CNC (stereo not given) | -6 | -64* | 0% | 7 | 3 | -19
Cc1ccc(-n2nnnc2CNC(=O)C2CC(=O)N(c3ccc(F)cc3)C2)cc1C (stereo not given) | -3 | 13 | -6% | 0 | 1 | 1
Cc1cccc(CCNC(=O)c2sc3nc4n(c(=O)c3c2C)CCCC4)c1 | -1 | . | 2% | 32* | -11 | 7
O=C(NCC(c1ccc2c(c1)OCO2)N1CCN(c2ccccc2)CC1)c1ccccc1F (stereo not given) | 1 | . | 13% | 2 | -15 | 0
O=C(CN1CCc2ccccc2C1)Nc1ccccc1N1CCCCCC1 | -2 | -54* | 5% | 3 | -43 | -2
Cc1nn(C(C)C(=O)NCC2CCCO2)c(=O)c2c1sc1ccccc12 (stereo not given) | 0 | -1 | 2% | 2 | -9 | -5
Cc1ccc(S(=O)(=O)NCC(=O)OCCOc2ccccc2F)cc1 | . | -14 | 0% | . | -1 | .
